L3MBTL1 block: blocks human L3MBTL1. Q9Y468. AlphaScreen L3MBTL1–H3K9me1 peptide binding. Potency, µM (top dose mostly 57.1 µM), most hits filed as inhibitors. hit rate 0.66% among 230,000. AID 485360; also: nearly all actives have a fitted effect of over 60% in size
Target sequence (Q9Y468 whole entry, looked up): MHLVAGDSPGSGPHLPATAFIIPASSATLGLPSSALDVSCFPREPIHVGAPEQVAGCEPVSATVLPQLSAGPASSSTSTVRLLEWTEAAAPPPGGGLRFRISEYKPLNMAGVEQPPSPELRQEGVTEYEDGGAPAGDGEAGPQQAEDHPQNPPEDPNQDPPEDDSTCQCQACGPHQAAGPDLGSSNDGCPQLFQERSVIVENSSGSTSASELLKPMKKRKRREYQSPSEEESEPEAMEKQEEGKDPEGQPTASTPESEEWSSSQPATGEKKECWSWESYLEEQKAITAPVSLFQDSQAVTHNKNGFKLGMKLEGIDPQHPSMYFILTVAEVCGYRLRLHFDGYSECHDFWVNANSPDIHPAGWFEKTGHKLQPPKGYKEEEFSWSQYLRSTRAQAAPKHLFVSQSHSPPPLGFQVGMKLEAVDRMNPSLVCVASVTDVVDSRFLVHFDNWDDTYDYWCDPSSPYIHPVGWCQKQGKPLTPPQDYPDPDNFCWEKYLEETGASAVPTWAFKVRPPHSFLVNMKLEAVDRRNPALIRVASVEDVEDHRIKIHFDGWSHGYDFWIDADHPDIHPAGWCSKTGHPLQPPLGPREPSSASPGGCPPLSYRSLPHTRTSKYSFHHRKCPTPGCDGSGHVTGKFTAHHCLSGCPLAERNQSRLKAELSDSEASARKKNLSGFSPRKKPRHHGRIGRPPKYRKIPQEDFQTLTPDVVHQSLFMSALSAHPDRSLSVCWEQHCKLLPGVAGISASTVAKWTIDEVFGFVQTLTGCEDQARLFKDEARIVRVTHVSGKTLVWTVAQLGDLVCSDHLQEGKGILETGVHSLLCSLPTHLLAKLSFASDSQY
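AlphaScreen proximity signal between nickel-chelate acceptor and streptavidin donor beads (final 10 ug/mL) reports binding of 50 nM L3MBTL1 to 75 nM biotin-H3 K9me1 peptide; complex incubated with compounds 30 min at room temperature; cefsulodin titration as control.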
HP1b chromo inh: HP1-beta chromodomain-methylated histone interaction inhibition; Potency, µM (series often up to 114 µM), actives largely listed as inhibitors; AlphaScreen HP1-beta / biotin-H3K9me3 peptide binding; hit rate 0.56% among 390,000; P83916; AID 540317; also: nearly all actives have a fitted effect of over 70% in size
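HP1-beta protein (50 nM final) preincubated 30 min at room temperature with biotinylated H3(1-18)K9me3 peptide (50 nM) in PBS pH 7.4, 0.01% Tween-20, then compound added for 30 min. AlphaScreen streptavidin donor/nickel chelate acceptor beads (10 ug/mL final), 30 min dark, luminescence read.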
BAZ2B inh: blocks human BAZ2B; Q9UIF8; AlphaScreen BAZ2B-H3K14Ac peptide displacement; Potency, µM (series often up to 114 µM), most hits filed as inhibitors; hit rate 4.4% among 360,000; also: nearly all actives have a fitted effect of over 60% in size
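Inhibition is scored as reduced AlphaScreen emission. The BAZ2B/b-H3(5-23)K14Ac complex (50 nM each) in PBS pH 7.4, 0.01% Tween-20 meets compound (up to 110 uM) for 30 min at RT before bead addition.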
G9a block: inhibitors of human histone lysine methyltransferase G9a. Q96KQ7. G9a H3K9 monomethylation, AlphaScreen, 2 h. Potency, µM (series often up to 102 µM), most hits filed as inhibitors. hit rate 8.8% among 350,000. AID 504332; also: nearly all actives have a fitted effect of over 75% in size
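Signal arises when biotinylated H3K9 peptide, once monomethylated, bridges streptavidin donor and antibody-captured acceptor beads. Enzyme at 20 nM was preincubated 15 min with test compounds; peptide 500 nM and SAM 20 uM then reacted for 2 h.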
JMJD2A Tudor inh: inhibitors of human JMJD2A Tudor domain | hit rate 4.4% among 390,000 | AID 504339 | AlphaScreen JMJD2A-Tudor / H3K4me3 peptide binding | O75164 | Potency, µM (series often up to 114 µM), most hits filed as inhibitors; also: nearly all actives have a fitted effect of over 50% in size
Hits are given with their value; n = inactive; u = inconclusive; x = no result shown; ! = a repeat was not active; [ ] = dose if it differs, or a comment. Sampled rows, rich in hits. Any-hit rate of the full collection: about 11%. Calls follow the shape of the dose curve; as a rule, active = well fitted inhibition curve with a large enough effect; inconclusive = small, poorly fitted or top-dose-only effect; inactive = no such curve, though single readings can be large or run the other way.

SMILES | L3MBTL1 block | HP1b chromo inh | BAZ2B inh | G9a block | JMJD2A Tudor inh
Cc1ccc(CNC(=O)c2ccccc2N(C)S(C)(=O)=O)cc1 | n | n | n | 40µM | n
CCc1cccc(C)c1NC(=O)C(CC)n1ncn2c(cc3cc(C)ccc32)c1=O (stereo unspecified) | x | n | n | n | n
CN1CCc2c(sc3c2c(=O)n(-c2ccccc2)c2nnc(SCc4ccccc4)n32)C1 | x | n | n | u | 89.1µM
Cc1ccc2c(c1)C1C=CCC1C(C(=O)O)N2 (stereo unspecified) | 3.2µM | x | 6.3µM | 4µM | x
Cc1ccccc1Nc1nc(NCc2ccco2)c2ccccc2n1 | x | u | u | u | 56.2µM
Cc1ccc(S(=O)(=O)NCCCCCC(=O)Nc2nccs2)cc1 | n | n | 79.4µM | 11.2µM | u
O=C(Nc1ccccc1)c1ccccc1C(=O)N1CCCCC1 | x | n | n | n | n
CNC(=O)c1cc2cc(OC)ccc2oc1=O | x | n | n | n | n
O=C(Nc1cc([N+](=O)[O-])ccc1O)NC1CCS(=O)(=O)C1 (stereo unspecified) | n | n | n | 16µM | n
CCCCC(=O)Nc1sc2c(c1C#N)CC(C)(C)OC2 | n | n | n | n | 44.7µM
CC(=O)Nc1ccc(OCC(=O)N2CCC(Cc3ccccc3)CC2)cc1 | x | n | n | n | n
Cc1ccc(NC(=O)CSc2nc(-c3ccco3)nc3cc(=O)[nH]n23)cc1C | x | n | 40µM | u | n
Cc1cccc(NC(=O)CCC(=O)OCC(=O)c2ccc(Oc3ccc([N+](=O)[O-])cc3)cc2)c1 | n | n | n | 8.91µM | n
CCOC(=O)c1c(NC(=O)C2CCCCC2C(=O)O)sc2c1CCCCC2 (stereo unspecified) | n[11.4 µM] | n | u | n | n
Cc1ccc(SCC(=O)NNC(=O)c2ccccc2)cc1C | x | n | n | n | n
CC(=O)c1cccc(NC(=O)c2cnn(-c3cccc(C)c3)c2-n2cccc2)c1 | x | n | n | n | n
CCc1cc(C(=O)Nc2sc(C)c(CC)c2C#N)no1 | x | n | n | 2.5µM | n
COc1ccccc1N1CCN(C(=O)C2CCN(C(=O)c3ccccc3Cl)CC2)CC1 | x | n | n | x | n
Cc1cc(Cl)c(OCCOCCN2CCCC(C)C2)c(Br)c1 (stereo unspecified) | n | n | 56µM | 16µM | u
Cc1ccc(-c2nc(NCc3ccco3)c3ccccc3n2)cc1 | n | n | n | u | n
Cc1ccc(C)c(NS(=O)(=O)c2cc3c(cc2Cl)NC(=O)CO3)c1 | x | n | u | u | u
COc1ccc(CN(C)c2ccc(-c3nc(C)no3)cc2[N+](=O)[O-])cc1 | x | n | n | n | n
CCc1ccccc1NC(=O)CSc1nnc(-c2ccc(OC)cc2)s1 | x | n | n | n | n
CCc1ccccc1N1CC(c2nc3ccccc3n2CCC2CCCCC2)CC1=O (stereo unspecified) | x | n | n | n | n
O=C(N/N=C/c1ccccc1Cl)c1ccncc1 | n | n | n | x | n
SMILES | L3MBTL1 block | HP1b chromo inh | BAZ2B inh | G9a block | JMJD2A Tudor inh
Cc1sc(NC(=O)CSc2n[nH]c(N)n2)c(C#N)c1C | x | n | x | x | n
COc1ccccc1CNC(=O)CS(=O)Cc1nc(-c2ccccc2C)oc1C (stereo unspecified) | x | n | n | 79µM | n
COc1ccc(C=C2C=C(C(C)(C)C)C(=O)C(C(C)(C)C)=C2)cc1OC | n | u | 25µM | x | 32µM
CC(=O)c1cccc(-n2c(CCC(=O)O)ccc2-c2cccs2)c1 | n | u | 50µM | u | 56µM
COc1ccc(N2CCN(CC(O)COc3c(OC)cccc3OC)CC2)cc1 (stereo unspecified) | x | n | 79µM | 35µM | 56µM!
COc1ccc(/C=C/C=N/NC(=O)COc2ccc(OC)cc2)cc1 | n | n | n | n | n
O=[N+]([O-])c1cccc(-c2csc(N/N=C/c3cccc(O)c3)n2)c1 | x | 45µM | u | 35µM | 56µM
Cn1cccc1/C=C1\SC(=S)N(NC(=O)c2ccccc2O)C1=O | n | u | 32µM | 5µM | u
COc1ccc(N2C(=O)[C@@H]3[C@H](C2=O)[C@H](C(=O)c2ccc(OC(C)=O)cc2)N2N=CC=C[C@@H]32)cc1 | n | x | u | 3.5µM | x
CC(C)CC(=O)N1CCN(Cc2ccc3ccccc3c2)CC1 | n[2.29 µM] | u | u | n[0.501 µM] | 25µM
Cc1oc(-c2nc3ccccc3n2C)cc1C(=O)c1ccccc1 | n | n | n | 10µM | u
O=C(/C=C/c1ccc(O)cc1)c1ccccc1 | n | n | n | x | n
O=C(NCc1ccc2c(c1)OCO2)c1cc2c(s1)CSC2 | n | n | n | 35.5µM | n
CCOc1ccccc1NC(=O)CCS(=O)(=O)c1ccc2c(c1)CCN2C(C)=O | x | n | n | n | u
Cc1ccc(CNC(=O)CCS(=O)(=O)c2ccc3c(c2)CC(C)N3C(=O)C2CC2)cc1 (stereo unspecified) | x | n | n | n | n
Cc1cccc(N/N=C/c2ccncc2)c1 | x | n | n | 50µM | u
Cc1ccc(C)c(NC(=O)CN2C(=O)c3cccc4cccc2c34)c1 | x | n | n | n | n
COc1cccc(CCc2nnc(N)s2)c1 | n | n | n | 79.4µM | n
Cc1ccccc1-c1cc(N(C)Cc2ccco2)ncn1 | x | x | x | n[0.501 µM] | x
Cc1cc(O)c(CN(C)C)c2c1C(=O)/C(=C/c1ccco1)O2 | x | n | n | 6.31µM | n
COc1ccc2[nH]c3c(NCCC4=CCCCC4)ncnc3c2c1 | x | n | 28µM | n | 50µM
COc1cccc(C(=O)N2CCN(Cc3ccc(OC)cc3OC)CC2)c1 | n | u | 25.1µM | 7.94µM | 12.6µM
COc1ccc(S(=O)(=O)n2nc(-c3ccco3)nc2NCc2ccc(N(C)C)cc2)cc1 | x | n | 25µM | 11µM | 13µM
CCn1cc(C(=O)NCc2ccc(F)cc2)c(=O)c2cc(S(=O)(=O)N(C)C)ccc21 | x | n | x | n | n
CCC(CO)Oc1cc(NCc2ccccc2O)c2ncn(C(C)C)c2c1 (stereo unspecified) | n | n | x | x | u
O=C(c1ccco1)N1CCN(C(=O)c2cccc3c2C(=O)N(C2CCCCC2)C3)CC1 | n | n | n | 45µM | n
COc1ccc2oc(-c3cccc(NC(=O)c4ccc(C#N)cc4F)c3)nc2c1 | x | n | n | n | n
Cc1ccc(/C=C/C(=O)N2CCN(S(=O)(=O)c3c(C)c(C)cc(C)c3C)CC2)o1 | n | u | u | 7.9µM | 79µM
